The supplement of paper PMC12645437, “Orthogonal IMiD-Degron Pairs Induce Selective Protein Degradation in Cells” (ACS Chemical Biology, 2025)
Whole data set: some 8,300 sequences, median “log2 fold change of degron read counts, EGFP-low vs EGFP+ sorted cells (limma voom), compound-induced degradation” near -1.1, cut for the highest 2% near 3.2. The entries come from a sample that favours the highest values as a whole.

T1: CRBN, Q96SW2
T1 chain: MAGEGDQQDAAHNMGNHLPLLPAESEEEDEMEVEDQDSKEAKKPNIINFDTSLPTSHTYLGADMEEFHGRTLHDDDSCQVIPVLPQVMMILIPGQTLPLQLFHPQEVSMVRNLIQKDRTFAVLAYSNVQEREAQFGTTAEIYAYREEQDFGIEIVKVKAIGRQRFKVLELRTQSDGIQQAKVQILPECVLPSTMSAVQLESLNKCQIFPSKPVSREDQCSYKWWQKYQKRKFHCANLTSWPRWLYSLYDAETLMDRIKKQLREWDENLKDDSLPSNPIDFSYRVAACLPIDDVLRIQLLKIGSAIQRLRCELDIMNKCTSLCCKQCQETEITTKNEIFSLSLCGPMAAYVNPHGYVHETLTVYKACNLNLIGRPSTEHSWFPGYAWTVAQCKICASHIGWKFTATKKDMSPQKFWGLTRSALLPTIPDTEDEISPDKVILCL

B1: 46F_47T_49P_50I_52G_53A_54I_55F_67L_, Q9UKT9 (peptide)
chain: FTCPICGAIFTQKGNLLRHIKL
B2: 46F_47F_49D_50I_52G_53A_54L_55F_67L_, Q9UKT9 (peptide)
chain: FFCDICGALFTQKGNLLRHIKL
B3: 46F_47K_49P_50V_52G_53A_54E_55F_67L_, Q9UKT9 (peptide)
chain: FKCPVCGAEFTQKGNLLRHIKL
B4: 46F_47N_49N_50I_52G_53A_54A_55F_67L_, Q9UKT9 (peptide)
chain: FNCNICGAAFTQKGNLLRHIKL
B5: 46L_47W_49P_50I_52G_53F_54H_55C_67L_, Q9UKT9 (peptide)
chain: LWCPICGFHCTQKGNLLRHIKL
B6: 46L_47E_49P_50I_52G_53F_54H_55C_67L_, Q9UKT9 (peptide)
chain: LECPICGFHCTQKGNLLRHIKL
B7: 46L_47N_49P_50I_52G_53F_54H_55C_67L_, Q9UKT9 (peptide)
chain: LNCPICGFHCTQKGNLLRHIKL
B8: 46L_47Q_49P_50I_52G_53F_54H_55C_67L_, Q9UKT9 (peptide)
chain: LQCPICGFHCTQKGNLLRHIKL
B9: 46L_47F_49P_50I_52G_53F_54H_55C_67L_, Q9UKT9 (peptide)
chain: LFCPICGFHCTQKGNLLRHIKL
B10: 46L_47H_49P_50I_52G_53F_54H_55C_67L_, Q9UKT9 (peptide)
chain: LHCPICGFHCTQKGNLLRHIKL
B11: 46L_47M_49P_50I_52G_53F_54H_55C_67L_, Q9UKT9 (peptide)
chain: LMCPICGFHCTQKGNLLRHIKL
B12: 46L_47V_49P_50I_52G_53F_54H_55C_67L_, Q9UKT9 (peptide)
chain: LVCPICGFHCTQKGNLLRHIKL
B13: 46L_47Y_49P_50I_52G_53F_54H_55C_67L_, Q9UKT9 (peptide)
chain: LYCPICGFHCTQKGNLLRHIKL
B14: 46L_47T_49P_50I_52G_53F_54H_55C_67L_, Q9UKT9 (peptide)
chain: LTCPICGFHCTQKGNLLRHIKL
B15: 46L_47S_49P_50I_52G_53F_54H_55C_67L_, Q9UKT9 (peptide)
chain: LSCPICGFHCTQKGNLLRHIKL
B16: 46L_47D_49P_50I_52G_53F_54H_55C_67L_, Q9UKT9 (peptide)
chain: LDCPICGFHCTQKGNLLRHIKL
B17: 46L_47A_49N_50Q_52G_53F_54R_55C_67L_, Q9UKT9 (peptide)
chain: LACNQCGFRCTQKGNLLRHIKL
B18: 46F_47S_49P_50I_52G_53R_54L_55F_67L_, Q9UKT9 (peptide)
chain: FSCPICGRLFTQKGNLLRHIKL
B19: 46F_47V_49P_50Q_52G_53A_54L_55F_67L_, Q9UKT9 (peptide)
chain: FVCPQCGALFTQKGNLLRHIKL
B20: 46F_47G_49E_50I_52G_53A_54W_55F_67L_, Q9UKT9 (peptide)
chain: FGCEICGAWFTQKGNLLRHIKL
B21: 46F_47L_49P_50Q_52G_53A_54Q_55F_67L_, Q9UKT9 (peptide)
chain: FLCPQCGAQFTQKGNLLRHIKL
B22: 46F_47D_49N_50I_52G_53A_54I_55F_67L_, Q9UKT9 (peptide)
chain: FDCNICGAIFTQKGNLLRHIKL
B23: 46F_47Y_49E_50I_52G_53H_54S_55F_67L_, Q9UKT9 (peptide)
chain: FYCEICGHSFTQKGNLLRHIKL
B24: 46F_47V_49N_50Q_52G_53A_54G_55F_67L_, Q9UKT9 (peptide)
chain: FVCNQCGAGFTQKGNLLRHIKL
B25: 46F_47F_49E_50I_52G_53H_54V_55F_67L_, Q9UKT9 (peptide)
chain: FFCEICGHVFTQKGNLLRHIKL
B26: 46L_47Y_49E_50I_52G_53F_54H_55C_67L_, Q9UKT9 (peptide)
chain: LYCEICGFHCTQKGNLLRHIKL
B27: 46L_47S_49E_50I_52G_53F_54H_55C_67L_, Q9UKT9 (peptide)
chain: LSCEICGFHCTQKGNLLRHIKL
B28: 46L_47A_49E_50I_52G_53F_54H_55C_67L_, Q9UKT9 (peptide)
chain: LACEICGFHCTQKGNLLRHIKL
B29: 46L_47I_49E_50I_52G_53F_54H_55C_67L_, Q9UKT9 (peptide)
chain: LICEICGFHCTQKGNLLRHIKL
B30: 46L_47C_49E_50I_52G_53F_54H_55C_67L_, Q9UKT9 (peptide)
chain: LCCEICGFHCTQKGNLLRHIKL
B31: 46L_47W_49E_50I_52G_53F_54H_55C_67L_, Q9UKT9 (peptide)
chain: LWCEICGFHCTQKGNLLRHIKL

Target: T1, CRBN, Q96SW2
Experiment: log2 fold change of degron read counts, EGFP-low vs EGFP+ sorted cells (limma voom), compound-induced degradation; higher = more compound-induced degradation of the degron-EGFP fusion; degrons are variants of IKZF1/3 zinc finger 2; compound dose not given here
Conditions: Jurkat, 18 h
[1] = compound: compound 19 (5-tert-butyl-thalidomide)
[2] = compound: compound 22 (5-morpholino-thalidomide)
[3] = compound: compound 33 (diphenyl IMiD analogue)
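Also: pooled lentiviral library of zinc finger degron-EGFP fusions in mCherry-positive Jurkat cells, FACS-sorted after compound exposure, with degron abundance counted by next-generation sequencing.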

Sequence | log2 fold change of degron read counts [1] | log2 fold change of degron read counts [2] | log2 fold change of degron read counts [3] | log2 fold change of degron read counts (compound: thalidomide)
B1 | -0.365 | 1.34 | 2.33 | 2.71
B2 | 2.27 | 1.43 | 0.356 | -1.44
B3 | -1.33 | -1.7 | -2.52 | -0.999
B4 | 1.61 | 0.951 | 0.00357 | -0.128
B5 | 2.74 | 3.54 | 2.74 | 1.65
B6 | -0.151 | -0.655 | 1.91 | 2.84
B7 | 1.34 | 0.56 | 0.934 | 1.12
B8 | 0.55 | 1.17 | 1.51 | 3.3
B9 | 2.94 | 3.37 | 2.6 | 1.88
B10 | 2.33 | 2.45 | 2.55 | 1.95
B11 | 0.0156 | 1.21 | 2.51 | 2.06
B12 | 0.161 | 2 | 1.81 | 2.57
B13 | 3.13 | 3.49 | 2.61 | 1.83
B14 | 1.1 | 2.57 | 2.47 | 2.78
B15 | 2.37 | 2.02 | 2.39 | 2.28
B16 | 1.47 | 0.38 | 0.522 | 1.41

Sequence | log2 fold change of degron read counts [1] | log2 fold change of degron read counts [2] | log2 fold change of degron read counts [3] | log2 fold change of degron read counts (compound: thalidomide)
B17 | -0.828 | -1.5 | -1.86 | -1.22
B18 | -0.866 | -1.05 | 1.44 | -0.361
B19 | -2.37 | -1.48 | -0.389 | -0.926
B20 | -0.259 | -1.17 | 0.513 | -0.936
B21 | -2.2 | -2.3 | 0.482 | -0.585
B22 | -1.43 | -1.22 | -0.173 | 0.319
B23 | -2.01 | -3.04 | -1.92 | -2.8
B24 | -2.26 | -1.63 | -0.863 | -1.05
B25 | -1.37 | -1.97 | -2.03 | -1.87
B26 | 3.13 | 3.42 | 2.8 | 1.66
B27 | 0.928 | 0.357 | 0.553 | 0.222
B28 | 1.51 | 0.415 | 0.86 | -0.0575
B29 | -0.287 | 0.622 | 1.12 | 1.6
B30 | 0.332 | -0.174 | 1.51 | 0.845
B31 | 2.73 | 3.48 | 2.33 | 1.12
